This note sets out measurements from PubChem BioAssay AID504848 (National Center for Advancing Translational Sciences (NCATS), 2011).

Among all 2,300 compounds or so, about 1,400 (61%) were called active. About 29% were inconclusive and are not listed. The call rests on the fitted dose curve; in most records, active means well fitted inhibition curve with a large enough effect; inconclusive means small, poorly fitted or top-dose-only effect, or effect the other way; inactive means no such curve, though single readings can be large or run the other way. The set was probably picked from earlier hits. The list shows a part of the results.
Potency means the concentration at half of the fitted maximal effect.

The test can be described thus: Confirmation screen for delayed death inhibitors of the malarial parasite plastid, 96 hour incubation. Further: nearly all actives have a fitted effect of over 60% in size. To be noted: P. falciparum luciferase growth in erythrocytes; series mostly up to 28.7 µM. In outline:
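Erythrocytes infected with luciferase-expressing P. falciparum (2% hematocrit, 0.1% parasitemia final) in RPMI 1640 with 0.5% Albumax, exposed to compounds 96 h at 37 C, 5% CO2. Growth inhibition read as decreased luciferase luminescence.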
Take `CC1CCN(c2ccc3nnc(CCC(=O)N4CCN(c5ccccc5F)CC4)n3n2)CC1`: the Potency is 10 µM (active).

Take `Cn1c2ccccc2c(=O)c2ccc(C#Cc3ccc(N)cc3)cc21`: the Potency is 11.2 µM (active). For `CC[C@H]1OC(=O)[C@H](C)[C@@H](O[C@H]2C[C@@](C)(OC)[C@@H](O)[C@H](C)O2)C(C)[C@@H](O[C@@H]2O[C@H](C)C[C@H](N(C)C)[C@@H]2O)[C@](C)(OC)C[C@@H](C)C(=O)[C@H](C)[C@@H](O)[C@]1(C)O` (stereo not given in full), the Potency is 2.82 µM (active). As to `Clc1cccc(OCCCCCN2CCOCC2)c1`, the Potency result was “inactive”. Take `CC(=O)/C(C#N)=C1\NC(=O)C(Cc2ccc(C)c(Cl)c2)S1` (stereo not given): the Potency is 12.6 µM (active).

For the molecule `O=C(CCC1CCCCC1)NCCN1C2=NC[C@H](Cc3ccccc3)N2C[C@H]1Cc1ccc(O)cc1`, the Potency was 6.31 µM (active). For the molecule `CCCN1CCc2c(sc3nc(SCC)n(-c4ccccc4)c(=O)c23)C1`, the Potency was 0.631 µM (active).

In the case of `Cc1cc(C(=O)N2CCCC(N3CCN(c4cccc(C(F)(F)F)c4)CC3)C2)c(C)o1` (stereo not given), the Potency is 10 µM (active). On to `COc1ccc(-c2nc3c(c(=O)c4ccccc4n3C)c(=O)n2Cc2ccccc2)cc1`, for which the Potency is 7.08 µM (active). In the case of `CC1=CC(C)(C)N2C(=O)C3(NCCc4c3[nH]c3ccccc43)c3cc(C)cc1c32` (stereo not given), the Potency is 11.2 µM (active). With `CCN1CCCC1CNC(=O)c1ccc2c(c1)N(Cc1ccccc1F)C(=O)c1ccccc1S2(=O)=O` (stereo not given), the Potency is 2 µM (active).

As to `COc1ccc(CNc2ncc(-c3ccc(Cl)cc3)n2C)c(OC)c1OC`, the Potency is 12.6 µM (active). For the molecule `O=C(COC(=O)c1ccc(O)cc1O)Nc1ccc2ccccc2c1`, the Potency entry is “inactive”.

On to `COc1ccc(Cn2c(-c3ccccc3)nc3c(c(=O)c4ccccc4n3C)c2=O)cc1`, for which the Potency was 10 µM (active). The value for `COc1ccc(NC(=O)CN2CCN(S(=O)(=O)c3ccc(Br)cc3)CC2)c(OC)c1` was 7.94 µM (active). Turning to `COc1cccc(S(=O)(=O)NCc2ccc(C(=O)NCc3ccccn3)cc2)c1`, the Potency result is “inactive”. The value for `CSc1ccccc1NC(=O)CN1CCN(S(=O)(=O)c2ccccc2[N+](=O)[O-])CC1` was 12.6 µM (active); that for `CCOC(=O)c1c[nH]c2cc(OCC(C)C)c(OCC(C)C)cc2c1=O` was 0.178 µM (active). `Cc1onc(-c2c(Cl)cccc2Cl)c1C(=O)Nc1nc(C(C)(C)C)cs1`: the Potency is 6.31 µM (active). In the case of `CC(Oc1ccc(F)cc1)C(=O)Nc1ccc2ccccc2c1` (stereo not given), the Potency entry is “inactive”. Next, `COc1ccc(S(=O)(=O)N/N=C(/C)c2ccco2)cc1`: “inactive”; `COc1ccc(N(C)S(=O)(=O)c2cccc(C(=O)NCc3ccc(C)cc3)c2)cc1`: 14.1 µM (active); `COc1ccc(C2(CCN)CC(C)N(C)CC2C)cc1` (stereo not given): 15.8 µM (active). Take `Cc1c(OCC(=O)NCc2cccnc2)ccc2c3c(c(=O)oc12)CCCC3`: the Potency is 12.6 µM (active).

As to `CCOc1ccccc1NC(=O)/C(C#N)=C/c1cccnc1`, the Potency was 12.6 µM (active). `Cc1nn(CCC(=O)NCc2ccc(N(C)C)cc2)c(=O)c2nn(-c3ccccc3)c(C)c12`: the Potency is 8.91 µM (active). Consider `COc1ccc(C)cc1-n1c(SCC(=O)Nc2cc(C)on2)nc2sc(C)c(C)c2c1=O`, for which the Potency is 2 µM (active). As to `C[C@H]1[C@@H](OC(=O)CCC(=O)O)OC2OC3(C)CC[C@H]4[C@H](C)CC[C@@H]1[C@@]24OO3` (stereo not given in full), the Potency is 0.0355 µM (active).

For the molecule `O=C(COc1cccc2ccccc12)Nc1ccc(Cl)cc1C(=O)O`, the Potency result is “inactive”. Regarding `C=CCn1cccc(/C=C/C(=O)c2ccc(C(C)(C)C)cc2)c1=S`, the Potency is 0.794 µM (active). For `COc1ccccc1-c1cc(C(=O)N/N=C/c2ccc(C)o2)c2ccccc2n1`, the Potency entry is “inactive”.

As to `CCc1ccc(C2c3[nH]c4ccccc4c3CCN2C(=O)c2cc(C)nn2C)cc1` (stereo not given), the Potency was 3.55 µM (active). As to `O=C(/C=C/c1c(F)cccc1Cl)c1ccc(O)cc1`, the Potency was 12.6 µM (active).

Turning to `CSc1ccc(CNc2cccc3ccccc23)cc1`, the Potency entry is “inactive”. Next, `O=C(NCc1cccnc1)/C(=C\c1ccc(-c2cccc(Cl)c2)o1)S(=O)(=O)c1ccccc1`: 7.94 µM (active); `c1ccc2oc(Cc3ccc(Cc4nc5ccccc5o4)cc3)nc2c1`: 8.91 µM (active); `N#Cc1ccccc1S(=O)(=O)N1CCC(C(=O)NCc2ccccc2CN2CCCC2)CC1`: 14.1 µM (active). Take `O=C(N1CCOCC1)N1c2ccccc2Sc2ccccc21`: the Potency entry was “inactive”. The value for `C=CCN1C(=O)[C@@H]2Cc3c([nH]c4ccccc34)C(c3ccc(O)cc3)N2C1=S` (stereo not given in full) was 12.6 µM (active); that for `Cn1c(=O)c([N+](=O)[O-])c(-n2ccnc2)c2ccccc21` was 14.1 µM (active); that for `CCOC(=O)C(Cc1ccccc1)C(=O)Nc1cccc2ccccc12` (stereo not given) was 5.01 µM (active). `Cc1ccc2[nH]c3c(c2c1)CCCC3NC(=O)CCl` (stereo not given): the Potency was 4.47 µM (active).

For the molecule `CCOc1ccccc1NC(=O)c1cc(S(=O)(=O)NCc2ccco2)ccc1F`, the Potency was 11.2 µM (active). With `COc1ccc2c(c1)c(CC(=O)Nc1nnc(C3CC3)s1)c(C)n2C(=O)c1ccc(Cl)cc1`, the Potency is 10 µM (active). Consider `O=[N+]([O-])c1ccc(Sc2cccc3cccnc23)c([N+](=O)[O-])c1`, for which the Potency is 2.82 µM (active).

Regarding `C[C@@H]1CCC2[C@@H](C)[C@@H](O)O[C@@H]3O[C@@]4(C)CC[C@@H]1[C@@]23OO4` (stereo not given in full), the Potency is 0.0251 µM (active). On to `COC(=O)C1=C(C)N(CC2CC2)C(=NCc2cc(OC)c(OC)c(OC)c2)N[C@H]1c1ccccc1`, for which the Potency was 11.2 µM (active). With `Cn1c(=O)n(Cc2ccccc2)c(=O)c2c1nc1n2CCN1Cc1ccco1`, the Potency is 7.94 µM (active). As to `C#CCOCCOCCOCCNc1nc(N2CCN(C(=O)Cn3cc(CC(C)O)nn3)CC2)nc(N2CCN(C(=O)[C@H]([C@@H](C)CC)n3cc(CCCN=C(N)N)nn3)CC2)n1` (stereo not given in full), the Potency is 1 µM (active). As to `Cn1nc(C(F)(F)F)c(C(=O)Nc2ccc(F)cc2F)c1Sc1ccc(C(F)(F)F)cc1`, the Potency is 7.94 µM (active). As for `O=C(Nc1ccc(S(=O)(=O)N2CCOCC2)cc1)c1ccc([N+](=O)[O-])o1`, the Potency was 3.55 µM (active). The value for `Cc1cnc(CNC(=O)c2ccc3oc(Cc4ccccc4)nc3c2)[nH]1` was 14.1 µM (active); that for `O=C(CCNC(=O)c1ccc(Cl)cc1)NC1CCCc2ccccc21` (stereo not given) was 12.6 µM (active); that for `Oc1ccc(Cl)cc1CNc1cnc2ccccc2c1` was 11.2 µM (active). In the case of `Cc1ccc(S(=O)(=O)Nc2cccc3cccnc23)c([N+](=O)[O-])c1`, the Potency was 3.98 µM (active).

Take `O=C(/C=C/c1cccs1)Nc1sc2c(c1C(=O)O)CCCC2`: the Potency entry was “inactive”. Regarding `O=C(Nc1ccccc1C(F)(F)F)N1CCN(c2ccc3nnc(-c4ccc(F)cc4)n3n2)CC1`, the Potency is 3.98 µM (active).

Take `COc1ccc(NC(=O)c2ccc(CN3CCN(c4ccccc4)CC3)cc2)cc1OC`: the Potency was 12.6 µM (active). For `COc1cccc(F)c1C(C[N+](=O)[O-])c1c(N)n(C)c(=O)n(C)c1=O` (stereo not given), the Potency is 3.98 µM (active). For the molecule `CC(C)c1ccc(/C=C2\SC(=S)N(CCC(=O)N3CCCCC3CCO)C2=O)cc1` (stereo not given), the Potency is 1.26 µM (active). `O=C(C[n+]1cccc(CNC(=O)c2ccc(OC(F)F)cc2)c1)Nc1ccc(SC(F)F)cc1`: the Potency was 1 µM (active).

Take `C=CCN=c1scc(-c2ccc(F)cc2)n1/N=C/c1ccccn1`: the Potency was 3.98 µM (active).

For the molecule `C[N+]1(CCCCSc2ccc(O)cc2)CCCCC1`, the Potency was 4.47 µM (active). Take `COc1ccc(C)cc1S(=O)(=O)Nc1cccc(-c2ccc(N3CCCCCC3)nn2)c1`: the Potency was 10 µM (active). Regarding `Cn1c(CCN2CCCC2)nc2cc(NS(=O)(=O)c3ccccc3)ccc21`, the Potency was 3.55 µM (active).

For the molecule `COc1ccc(CNn2c(-c3ccccc3F)nc3ccccc3c2=O)cc1OC`, the Potency is 5.01 µM (active). In the case of `COc1ccc(Cl)cc1NC(=O)c1noc(C)c1[N+](=O)[O-]`, the Potency was 12.6 µM (active). Next, `c1ccn2cc(C34CC5CC(CC(C5)C3)C4)nc2c1`: 12.6 µM (active). For `CCC(=O)Nc1ccc(C(=O)Cn2ncc(Cl)c(Cl)c2=O)cc1`, the Potency was 15.8 µM (active). Consider `O=C(/C=C/c1ccccc1Cl)c1ccccc(=O)c1O`, for which the Potency is 6.31 µM (active). Consider `CCC(C)(C)NC(=O)C(c1cccc(OC)c1OC)N(CC(C)C)C(=O)CCC(=O)Nc1cc(C)on1` (stereo not given), for which the Potency is 7.94 µM (active). In the case of `O=C(Nc1ccc2c(c1)CCCN2C(=O)c1ccco1)c1cc([N+](=O)[O-])ccc1Cl`, the Potency is 14.1 µM (active).

With `S=c1[nH]nc(-c2cc(-c3ccccc3)n[nH]2)n1/N=C/C(Br)=C/c1ccccc1`, the Potency was 3.98 µM (active). On to `C=CCNC(=O)c1onc(CSc2ccc(C(C)C)cc2)c1C(=O)O`, for which the Potency result was “inactive”. Consider `COc1ccc(NC(=O)NC2CCCc3ccccc32)c(OC)c1` (stereo not given), for which the Potency is 6.31 µM (active). In the case of `Cc1ccsc1/C=N/NC(=O)c1nnn(-c2nonc2N)c1-c1ccc2c(c1)OCO2`, the Potency was 0.891 µM (active). Turning to `O=C(COC(=O)c1c2c(nc3ccccc13)CCN(Cc1ccccc1)C2)Nc1c(F)cccc1F`, the Potency was 5.01 µM (active).

Turning to `Cc1ccc(NS(=O)(=O)c2ccc(-c3cnc(C4CC4)o3)cc2)c(C)c1`, the Potency was 7.08 µM (active). Regarding `COc1ccc2cc3cc(C(=O)Nc4ccc5c(c4)OCO5)oc3nc2c1`, the Potency is 0.891 µM (active). As for `CC[C@]1([C@H]2O[C@@H]([C@@H]3O[C@](O)(CO)[C@@H](C)C[C@H]3C)C[C@H]2C)CC[C@@H]([C@]2(C)CC[C@@]3(C[C@@H](O)[C@@H](C)[C@@H]([C@H](C)[C@H](OC)[C@H](C)C(=O)O)O3)O2)O1`, the Potency is 0.112 µM (active). On to `Cc1[nH]c(=O)[nH]c(=O)c1S(=O)(=O)N1CCCC(C(=O)N2CCN(c3cccc(C(F)(F)F)c3)CC2)C1` (stereo not given), for which the Potency was 8.91 µM (active). As for `CCOC(=O)C(=Cc1ccc(Br)cc1)C(=O)OCC`, the Potency is 7.94 µM (active). Regarding `CCc1nc(SCC(=O)Nc2ccccc2OC)c2c(C)c(C)sc2n1`, the Potency is 12.6 µM (active). In the case of `CCCOc1ccccc1/C=C1\SC(N2CCCCC2)=NC1=O`, the Potency was 0.891 µM (active). In the case of `Cc1ccc(C(=O)Nc2ccccc2SCC2CSc3nc4ccccc4c(=O)n32)cc1` (stereo not given), the Potency was 10 µM (active).
